{
  "source": "paper PMC4336329",
  "about": "(PLoS ONE, 2015)",
  "note": "Screen size: about 310,000 compounds; about 14,000 (4.5%) showed an effect of 50% or more. Effects have a minus sign here. Many of the other results were omitted from the sample, so strong results are more common in it than they were.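 Note: peak tail current of the secondary pulse compared with the same well before compound.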",
  "data": [
    {"biological_target": "human ether-à-go-go-related gene (hERG) potassium channel (human, UniProt Q12809)", "sequence (Q12809 whole entry, looked up)": "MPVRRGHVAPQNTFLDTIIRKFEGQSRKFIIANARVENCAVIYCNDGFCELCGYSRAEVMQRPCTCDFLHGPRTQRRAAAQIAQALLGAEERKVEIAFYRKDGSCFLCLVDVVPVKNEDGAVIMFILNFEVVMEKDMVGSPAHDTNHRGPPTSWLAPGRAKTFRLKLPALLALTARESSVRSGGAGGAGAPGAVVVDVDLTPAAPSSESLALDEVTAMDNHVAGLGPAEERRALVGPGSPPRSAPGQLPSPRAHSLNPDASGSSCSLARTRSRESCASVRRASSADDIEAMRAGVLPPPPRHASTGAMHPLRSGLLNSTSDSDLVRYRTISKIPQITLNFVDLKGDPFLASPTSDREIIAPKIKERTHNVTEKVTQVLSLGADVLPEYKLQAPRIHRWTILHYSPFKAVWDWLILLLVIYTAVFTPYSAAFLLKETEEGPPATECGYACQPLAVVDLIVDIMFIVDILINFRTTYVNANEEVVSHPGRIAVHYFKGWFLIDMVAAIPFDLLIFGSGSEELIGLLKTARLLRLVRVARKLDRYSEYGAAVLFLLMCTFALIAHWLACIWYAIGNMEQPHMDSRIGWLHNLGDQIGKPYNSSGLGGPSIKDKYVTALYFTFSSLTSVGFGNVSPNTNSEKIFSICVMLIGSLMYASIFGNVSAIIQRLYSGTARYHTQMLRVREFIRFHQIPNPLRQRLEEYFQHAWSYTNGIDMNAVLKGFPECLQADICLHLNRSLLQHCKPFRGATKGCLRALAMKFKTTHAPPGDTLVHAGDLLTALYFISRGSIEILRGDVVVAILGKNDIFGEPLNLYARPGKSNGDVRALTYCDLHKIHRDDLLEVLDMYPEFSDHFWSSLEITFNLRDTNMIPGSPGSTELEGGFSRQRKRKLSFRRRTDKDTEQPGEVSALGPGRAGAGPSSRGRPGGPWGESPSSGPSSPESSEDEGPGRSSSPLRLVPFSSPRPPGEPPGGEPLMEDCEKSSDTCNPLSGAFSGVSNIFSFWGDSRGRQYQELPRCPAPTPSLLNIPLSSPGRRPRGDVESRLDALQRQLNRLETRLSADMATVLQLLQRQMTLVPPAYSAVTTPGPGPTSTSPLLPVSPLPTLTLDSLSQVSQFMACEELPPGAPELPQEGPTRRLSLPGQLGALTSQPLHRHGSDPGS", "assay": "primary screen, population patch clamp on CHO cells stably expressing hERG; higher = less effect of the substance", "units": {"hERG current change (%, negative = inhibition) at 10uM": "%"}, "values": [
      {"smiles": "CCN1C(=NCCCCO)N[C@@H](c2cccc(C(F)(F)F)c2)C(C(=O)OC)=C1C", "hERG current change (%, negative = inhibition) at 10uM": 5.89},
      {"smiles": "COC(=O)c1c(C)oc(C)c(C(=O)OC)c1=O", "hERG current change (%, negative = inhibition) at 10uM": 5.25},
      {"smiles": "Cc1cc(-c2ccc(C)c(S(=O)(=O)NCc3ccc(Br)cc3)c2)on1", "hERG current change (%, negative = inhibition) at 10uM": -31},
      {"smiles": "CC(C)Oc1cccc(C(=O)Nc2ccc(Br)cc2F)c1", "hERG current change (%, negative = inhibition) at 10uM": 7.79},
      {"smiles": "CCc1nc2ccc(C(=O)NCCCN3CCN(c4ccc(F)cc4)CC3)cc2nc1CC", "hERG current change (%, negative = inhibition) at 10uM": -66.4},
      {"smiles": "O=C(NCc1ccco1)/C(=C/c1ccccc1)NC(=O)c1ccco1", "hERG current change (%, negative = inhibition) at 10uM": 4.72},
      {"smiles": "CN1CCN(c2ccc(NC(=O)c3ccc(-c4ccccc4F)o3)cc2)CC1", "hERG current change (%, negative = inhibition) at 10uM": -70},
      {"smiles": "COc1ccccc1N1CCN(Cc2ccc(Cl)cc2Cl)CC1", "hERG current change (%, negative = inhibition) at 10uM": -12.7},
      {"smiles": "COc1ccc(C2C(C(=O)O)CCC(=O)N2c2ccc(C)cc2)cc1OC", "note": "(stereo not shown)", "hERG current change (%, negative = inhibition) at 10uM": -10.6},
      {"smiles": "O=C(Cc1ccc(Cl)cc1)Nc1ccc(SC(F)F)cc1", "hERG current change (%, negative = inhibition) at 10uM": -1.83},
      {"smiles": "Cc1ccc2[nH]c(=O)c(CN(CCCN3CCOCC3)Cc3nnnn3C3CCCC3)cc2c1", "hERG current change (%, negative = inhibition) at 10uM": -54.5},
      {"smiles": "OCCCNc1c2ccccc2nc2ccccc12", "hERG current change (%, negative = inhibition) at 10uM": -65.6},
      {"smiles": "CCCCN(CC)CCCNC(=O)c1cc2cc3ccc(C)cc3nc2o1", "hERG current change (%, negative = inhibition) at 10uM": -53.4},
      {"smiles": "O=C(NCCc1ccccc1)C1CCN(S(=O)(=O)c2ccc(-n3cnnn3)cc2)CC1", "hERG current change (%, negative = inhibition) at 10uM": -66.3},
      {"smiles": "O=[N+]([O-])c1ccccc1S(=O)(=O)NCCc1ccncc1", "hERG current change (%, negative = inhibition) at 10uM": 14.9},
      {"smiles": "COc1cccc(O)c1CN1CCCC(C(=O)c2cccc(C(F)(F)F)c2)C1", "note": "(stereo not shown)", "hERG current change (%, negative = inhibition) at 10uM": -57.5},
      {"smiles": "Cc1oc(S(=O)(=O)N2CCCC2)cc1C(=O)Nc1ccccc1", "hERG current change (%, negative = inhibition) at 10uM": 7.38},
      {"smiles": "Cc1ccc2c(C(=O)CN3CCCC(C)C3)c(C)[nH]c2c1", "note": "(stereo not shown)", "hERG current change (%, negative = inhibition) at 10uM": -14.8},
      {"smiles": "COC(=O)CCCC(=O)NC1CCCN(C2Cc3ccccc3C2)C1", "note": "(stereo not shown)", "hERG current change (%, negative = inhibition) at 10uM": -10.6},
      {"smiles": "O=C(NCCNc1ccc([N+](=O)[O-])cc1)c1ccccc1Br", "hERG current change (%, negative = inhibition) at 10uM": -43.3},
      {"smiles": "NC(=O)C1CCN(CC(=O)NC(=O)NC2CCCC2)CC1", "hERG current change (%, negative = inhibition) at 10uM": 9.34},
      {"smiles": "O=C(CN1CCN(Cc2ccc3c(c2)OCO3)CC1)Nc1ccc(N2CCOCC2)cc1", "hERG current change (%, negative = inhibition) at 10uM": -6.54},
      {"smiles": "COc1ccc(C(CNC(=O)CNC(=O)c2cccc(Cl)c2)N2CCCC2)cc1", "note": "(stereo not shown)", "hERG current change (%, negative = inhibition) at 10uM": -33.8},
      {"smiles": "COC(=O)COc1ccc(S(=O)(=O)N2CCN(c3ccccc3F)CC2)cc1", "hERG current change (%, negative = inhibition) at 10uM": -3.27},
      {"smiles": "COc1ccc(NC(=O)NCCN2CCN(c3ccc(C)cc3)CC2)c(Cl)c1", "hERG current change (%, negative = inhibition) at 10uM": -8.96},
      {"smiles": "CN1C(=O)/C(=C/c2cccn2-c2ccc3ccccc3c2)C(=O)NC1=S", "hERG current change (%, negative = inhibition) at 10uM": 12.2},
      {"smiles": "CCn1c(=O)c(C(=O)CN2c3ccccc3CC2C)c(N)n(Cc2ccccc2)c1=O", "note": "(stereo not shown)", "hERG current change (%, negative = inhibition) at 10uM": 3.42},
      {"smiles": "COc1ccccc1Oc1cc(F)nc(N)n1", "hERG current change (%, negative = inhibition) at 10uM": 5.82},
      {"smiles": "CCN(CC)S(=O)(=O)c1ccc(C(=O)OCC(=O)NCCN2C(=O)CSC2=O)cc1", "hERG current change (%, negative = inhibition) at 10uM": -14.4},
      {"smiles": "CC1CCCCC1NC(=O)CCN1C(=O)C2C3C=CC(C3)C2C1=O", "note": "(stereo not shown)", "hERG current change (%, negative = inhibition) at 10uM": 13},
      {"smiles": "CC(=O)Oc1ccc2oc(-c3ccccc3)c(C(N)=O)c2c1", "hERG current change (%, negative = inhibition) at 10uM": -14.1},
      {"smiles": "CC(C)CN1CCC(=O)N(CCSc2ccccc2)CC1", "hERG current change (%, negative = inhibition) at 10uM": -15.4},
      {"smiles": "COc1cccc(NC(=O)c2cc([N+](=O)[O-])ccc2NCc2cccnc2)c1", "hERG current change (%, negative = inhibition) at 10uM": -44},
      {"smiles": "COC(=O)c1ccc(CN2CCC(CO)(Cc3cccc(OC)c3)CC2)cc1", "hERG current change (%, negative = inhibition) at 10uM": -66.1},
      {"smiles": "Cc1ccc(C)c(S(=O)(=O)N2CCN(CC(=O)Nc3ccc([N+](=O)[O-])cc3)CC2)c1", "hERG current change (%, negative = inhibition) at 10uM": -40.7},
      {"smiles": "CCc1cccc(OCC2Cn3c(nc4c3c(=O)n(C)c(=O)n4C)O2)c1", "note": "(stereo not shown)", "hERG current change (%, negative = inhibition) at 10uM": 3.18},
      {"smiles": "CC(=O)NCCn1c(SCC(=O)c2ccccc2)nc2ccccc2c1=O", "hERG current change (%, negative = inhibition) at 10uM": -29.9},
      {"smiles": "Cc1ccc(NS(=O)(=O)c2cccc(C(=O)NCC(c3ccco3)N3CCCC3)c2)cc1", "note": "(stereo not shown)", "hERG current change (%, negative = inhibition) at 10uM": -47.4},
      {"smiles": "O=C(C1CCOCC1)N1CCC(CO)(CCc2ccccc2)CC1", "hERG current change (%, negative = inhibition) at 10uM": 5.29},
      {"smiles": "O=C(NCCc1ccc(Cl)cc1)C1CCN(S(=O)(=O)N2CCCC2)CC1", "hERG current change (%, negative = inhibition) at 10uM": -52.3},
      {"smiles": "CC12CCC(=O)N1c1ccccc1C(=O)N2c1ccccc1", "note": "(stereo not shown)", "hERG current change (%, negative = inhibition) at 10uM": -9.9},
      {"smiles": "CC1Cc2ccccc2N1C(=O)c1cc2sccc2n1Cc1ccccc1", "note": "(stereo not shown)", "hERG current change (%, negative = inhibition) at 10uM": 7.64},
      {"smiles": "CC(=O)Nc1n[nH]c(-c2ccc(C)cc2)c1C", "hERG current change (%, negative = inhibition) at 10uM": 4.49},
      {"smiles": "CC(C)CN1CCC(=O)N(CCSc2ccc(Br)cc2)CC1", "hERG current change (%, negative = inhibition) at 10uM": -61.3},
      {"smiles": "CCn1c(SCC(=O)Nc2ccc3c(c2)OCCO3)nnc1-c1ccncc1", "hERG current change (%, negative = inhibition) at 10uM": 0.979},
      {"smiles": "O=C(O)c1ccc(Br)cn1", "hERG current change (%, negative = inhibition) at 10uM": 9.73},
      {"smiles": "CCc1ccc(NC(=O)C(=O)NCCN2CCN(S(C)(=O)=O)CC2)cc1", "hERG current change (%, negative = inhibition) at 10uM": 20.5},
      {"smiles": "O=C(c1ccccc1)N1CCN(c2ccc([N+](=O)[O-])c(NCc3cccnc3)c2)CC1", "hERG current change (%, negative = inhibition) at 10uM": -69.7},
      {"smiles": "O=C(NN=C1CCCC1)c1[nH]c2ccc(Cl)cc2c1-c1ccccc1", "hERG current change (%, negative = inhibition) at 10uM": 7.13},
      {"smiles": "CC1(OC(=O)CCc2ccccc2)C(=O)C=C2C=C(c3ccc(C#N)cc3)N(CCc3c[nH]c4ccccc34)C=C2C1=O", "note": "(stereo not shown)", "hERG current change (%, negative = inhibition) at 10uM": -7.98},
      {"smiles": "O=C(O)CC1c2ccccc2CCN1S(=O)(=O)c1ccc(F)cc1", "note": "(stereo not shown)", "hERG current change (%, negative = inhibition) at 10uM": 8.32},
      {"smiles": "CCC(C)NC(=O)C1CCCN(C(=O)NC2CCCCC2)C1", "note": "(stereo not shown)", "hERG current change (%, negative = inhibition) at 10uM": 13.8},
      {"smiles": "CCOC(=O)CNC(=O)CN1CCC(c2nc3ccccc3[nH]2)CC1", "hERG current change (%, negative = inhibition) at 10uM": 13.7},
      {"smiles": "Cc1ccc(C)c2[nH]c(=O)c(CN(Cc3ccco3)S(=O)(=O)c3ccc4c(c3)OCCO4)cc12", "hERG current change (%, negative = inhibition) at 10uM": 9.44},
      {"smiles": "COc1cc(/C=N/NC(=O)NC23CC4CC(CC(C4)C2)C3)ccc1O", "hERG current change (%, negative = inhibition) at 10uM": -34.3}
    ]}
  ]
}
